Assay outcomes: PubChem BioAssay, National Center for Advancing Translational Sciences (NCATS)
MARV entry inh: Marburg virus entry inhibition; Potency, µM (series often up to 37.8 µM), for the others: at the highest dose activity change, negative = inhibition, actives largely listed as inhibitors; Marburg virus pseudotyped entry inhibition, cell reporter; AID 540276; 300,000 compounds, 1.8% hits; calls by dose curve; tested in HEK293 cells; note: potency is the fitted concentration of half-maximal effect
Lassa entry inh: inhibitors of Lassa virus binding or cell entry | Lassa virus pseudotype entry inhibition, cell reporter | Potency, µM (top dose mostly 37.9 µM), for the others: top-dose activity change, negative = inhibition, hits mostly inhibitors | 300,000 compounds, 1.2% hits | AID 540256; calls by dose curve; tested in HEK293 cells; note: potency is the fitted concentration of half-maximal effect; nearly all actives have a fitted effect of over 50% in size
HCMV antiviral: human cytomegalovirus inhibition | HFF cells, HCMV-luciferase reporter, 72 h; stronger effect = lower value | activity change, negative = inhibition, % at 57.5 µM | 410,000 compounds, 4.5% hits | AID 1259415; in the data active = activity change below about -60%; inconclusive = no clear call, values can overlap the other calls; inactive = above about -39%
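Inhibition of viral replication was scored as loss of reporter luminescence in HFFs infected with HCMV-luciferase (MOI 1 PFU/cell) for 72 h; compounds tested at 2 doses, normalized to buffer and Salinomycin controls.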
FMDV inh: foot and mouth disease virus antiviral activity; FMDV antiviral cell-based qHTS; Potency, µM (doses to about 57.9 µM), for the others: at the top dose activity change, negative = inhibition, actives largely listed as inhibitors; 410,000 compounds, 1.2% hits; AID 1159524; calls by dose curve; tested in HEK293T cells; note: read-out not given here; potency is the fitted concentration of half-maximal effect; nearly all actives have a fitted effect of over 45% in size
VACV Venus inh: inhibitors of vaccinia virus (Venus reporter); Potency, µM (titrated, usually from 36.5 µM), inactives show top-dose activity change, negative = inhibition, most hits filed as inhibitors; Vaccinia virus Venus reporter expression, fluorescence; 330,000 compounds, 0.46% hits; calls by dose curve; tested in A549 cells; note: potency is the fitted concentration of half-maximal effect; nearly all actives have a fitted effect of over 30% in size
VACV mCherry inh: vaccinia inhibition (mCherry reporter). Vaccinia virus mCherry reporter infection, fluorescence. Potency, µM (series often up to 36.5 µM), for the others: at the top dose activity change, negative = inhibition, most hits filed as inhibitors. 310,000 compounds, 0.63% hits; calls by dose curve; tested in A549 cells; note: potency is the fitted concentration of half-maximal effect; nearly all actives have a fitted effect of over 35% in size
Active calls of the source: *; i = inactive; ? = inconclusive; / = no result shown; + = active, no number; [ ] = remark or other dose. Rows were chosen to be rich in hits. Some 6.5% of all compounds tested hit in one or more screens of this group. % is set by controls: 0 for no effect and ±100 for the full control effect.

SMILES	MARV entry inh	Lassa entry inh	HCMV antiviral	FMDV inh	VACV Venus inh	VACV mCherry inh
COc1c(C2=CC(=O)N(C)C2=O)c2c(n1C)C(=O)c1ccccc1C2=O	/	/	/	-22%	/	/
COc1cccc(-c2ccc3c(c2)N(Cc2cccc(F)c2)C(=O)C(C)S3)c1 (stereo not given)	/	/	5	?	-3%	-5%
COC(=O)C1=C(C)N(Cc2ccccc2)C(=S)NC1c1cccc(F)c1 (stereo not given)	48%[14.2 µM]	/	/	/	/	/
COC(=O)[C@H](C)N1CC=CCOc2c(Cl)cc(Cl)cc2[S+]1(=O)[O-]	/	-4%[46.1 µM]	/	/	/	/
CCCCCCCCCCC1=C(C)C(=O)C(OC)=C(OC)C1=O	/	/	/	-21%[97.4 µM]	-15%[60.7 µM]	-12%[60.7 µM]
CCCNCc1cc(OC)c(OCC(=O)NCCc2ccccc2)cc1Br	?	2%	-4	-10%	-27%	-13%
CCOc1cc(C=C(C#N)C#N)ccc1Oc1ccc([N+](=O)[O-])cn1	/	/	11	-36%	/	/
Cc1nn(CCCC(=O)NCCc2ccccc2)c(=O)c2nccn12	/	/	-98*	3%	11%	15%
Cc1ccc(S(=O)(=O)N2CCCc3nc(-c4ccc(F)cc4)ccc32)cc1	/	/	47	/	/	/
CCN(C(=O)c1cc2c(C)nc3ccccc3c2o1)c1cc(Cl)ccc1OC	13µM*	?	?	?	-17%	14%
CCCCCCCC1=Cc2ccccc2C(C(C(=O)OC)C(=O)OC)N1C(=O)OC (stereo not given)	-2%[14.2 µM]	/	/	/	/	/
C/C(=N/OCO/N=C(\C)c1ccccc1)c1ccccc1	3.5µM*	?	-36	-7%	8%	-7%
CC(C)c1ccc2[nH]c(O)c(N=NC(=O)c3cccc(S(=O)(=O)Nc4ccccc4Cl)c3)c2c1	?	2%	-26	3%	-6%	0%
Cc1ccc(NC(=O)C(=O)NCCc2sc(-c3ccc(Cl)cc3)nc2C)cc1C	/	30%[46.1 µM]	26	16%	-9%	-11%
Cc1ccc(-n2nnnc2SCC(=O)Nc2ccccc2N2CCCCC2)cc1C	13µM*	?	-27	-1%	?	/
C#CCOc1ccc(/C=C2\SC(=S)N(Cc3cccnc3)C2=O)cc1	?	8%	-73*	18%	2%	-5%
CN(C)S(=O)(=O)c1cccc(NC(=O)CCSc2ccc(Cl)cc2)c1	?	10µM*	?	0%	-21%	-11%
Cc1cccc(C)c1OCCOC(=O)c1n[nH]c2ccccc12	?	-27%[46.1 µM]	?	-6%	-18%	i
Cc1ccc(OCc2ccc(C(=O)Nc3c(C)nn(Cc4c(F)c(F)c(F)c(F)c4F)c3C)o2)c([N+](=O)[O-])c1	16µM*	?	-39	?	/	/
CN(C)C1CCc2[nH]c3ccc(NC(=O)c4ccc(F)cc4)cc3c2C1 (stereo not given)	/	/	/	-3%	/	/
CN1/C(=C\C=O)C(C)(C)c2ccccc21	5%[46.1 µM]	-24%	-29	-10%	8%	11%
COc1ccc(C2c3c(-c4ccccc4O)n[nH]c3C(=O)N2CCc2ccccc2)cc1 (stereo not given)	?	?	-67*	-25%	-7%[7.34 µM]	-3%[7.34 µM]
COc1ccc(OC)c(CNC(=O)c2cc3ccc4cccnc4c3[nH]2)c1	/	7%[46.1 µM]	-7	-2%	-7%	-20%
CN(C)CC(C)(O)c1ccc2c(c1)CN(Cc1cn(C)c3ccccc13)CCO2 (stereo not given)	/	/	/	-12%	12%	-12%
Oc1ccccc1-n1c(-c2ccccc2)ccc1-c1ccccc1	/	/	-76*	?	?	?
O=C1CN(S(=O)(=O)c2ccc(Cl)cc2C(F)(F)F)CCN1	21%[46.1 µM]	3%	-60*	4%	-7%	2%
CCCCc1c(CCC)c(=N)c2ccccc2n1C	?	?	-98*	?	-18%	-25%
CCOc1ccc(CNc2nc3nc(C)c(Cc4ccccc4)c(=O)n3[nH]2)cc1	?	22%[46.1 µM]	4	-9%	-11%	0%
CC(=O)Nc1ccc(NC(=O)C(NS(=O)(=O)c2ccc(Br)s2)c2ccccc2)cc1 (stereo not given)	?	-24%[46.1 µM]	2	5%	-6%	-8%
COc1ccc(/C=N/NC(=S)Nc2ccccc2)cc1COc1ccc(F)cc1F	?	1.6µM*	-9	9%	-18%	i
